Source: PMC7862700, “An all-to-all approach to the identification of sequence-specific readers for epigenetic DNA modifications on cytosine”

Tests used:
Assay in all cases: DAPPL (digital affinity profiling via proximity ligation, sequencing); 10 mM Tris-HCl pH 7.5, 50 mM NaCl, 1 mM DTT, 4% glycerol, room temperature, 30 min; GST-TFs on glutathione beads, 16-mer random dsDNA library, 0.1% formaldehyde crosslink after washing; high values mean tight binding
Conditions in all cases: protein: recombinant; tags: N-terminal GST; dsDNA, one strand shown
ERF = target: T1, ERF (Homo sapiens, UniProt P50548 1-548)
T1 sequence: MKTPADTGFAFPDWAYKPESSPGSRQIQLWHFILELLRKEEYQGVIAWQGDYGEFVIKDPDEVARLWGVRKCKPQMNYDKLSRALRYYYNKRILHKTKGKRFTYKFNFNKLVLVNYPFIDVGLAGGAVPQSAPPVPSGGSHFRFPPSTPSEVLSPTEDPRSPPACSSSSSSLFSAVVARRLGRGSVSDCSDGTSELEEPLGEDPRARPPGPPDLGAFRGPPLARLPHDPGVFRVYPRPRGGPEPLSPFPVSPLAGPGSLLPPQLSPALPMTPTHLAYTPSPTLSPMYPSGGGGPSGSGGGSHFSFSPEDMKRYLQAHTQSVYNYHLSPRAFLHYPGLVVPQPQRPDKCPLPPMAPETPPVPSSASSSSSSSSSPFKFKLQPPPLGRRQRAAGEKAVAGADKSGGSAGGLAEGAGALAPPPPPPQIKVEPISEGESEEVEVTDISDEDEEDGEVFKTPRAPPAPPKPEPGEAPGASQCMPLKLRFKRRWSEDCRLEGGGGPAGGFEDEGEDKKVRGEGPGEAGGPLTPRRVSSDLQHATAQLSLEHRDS
How it was run: (§1)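 Binding signal is defined as a hexamer's read frequency for one factor over its frequency for the tag-only sample. To obtain reads, GST-fused human transcription factors were expressed in yeast, captured on glutathione beads, barcoded with DNA and pooled with that sample. Pools met 200 nmole of a 16-mer random double-stranded DNA library in Tris/NaCl/DTT/glycerol buffer for 30 min at room temperature before washing, 0.1% formaldehyde crosslinking, proximity ligation (BsaI/T4 ligase, 1 h, 37 °C), PCR and Illumina NextSeq500 sequencing.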

ETV3L = target: T2, ETV3L (Homo sapiens, UniProt Q6ZN32 1-361)
T2 sequence: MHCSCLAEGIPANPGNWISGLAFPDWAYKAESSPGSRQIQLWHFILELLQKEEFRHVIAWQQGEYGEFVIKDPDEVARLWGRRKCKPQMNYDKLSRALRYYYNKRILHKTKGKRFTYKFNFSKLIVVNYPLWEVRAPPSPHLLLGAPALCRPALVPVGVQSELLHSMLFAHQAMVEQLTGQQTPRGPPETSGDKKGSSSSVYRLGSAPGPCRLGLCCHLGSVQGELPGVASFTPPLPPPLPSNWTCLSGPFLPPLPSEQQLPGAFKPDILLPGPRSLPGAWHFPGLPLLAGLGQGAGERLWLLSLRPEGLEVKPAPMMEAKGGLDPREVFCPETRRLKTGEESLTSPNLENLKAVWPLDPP
How it was run: as §1

ETS2 = target: T3, ETS2 (Homo sapiens, UniProt P15036 1-469)
T3 sequence: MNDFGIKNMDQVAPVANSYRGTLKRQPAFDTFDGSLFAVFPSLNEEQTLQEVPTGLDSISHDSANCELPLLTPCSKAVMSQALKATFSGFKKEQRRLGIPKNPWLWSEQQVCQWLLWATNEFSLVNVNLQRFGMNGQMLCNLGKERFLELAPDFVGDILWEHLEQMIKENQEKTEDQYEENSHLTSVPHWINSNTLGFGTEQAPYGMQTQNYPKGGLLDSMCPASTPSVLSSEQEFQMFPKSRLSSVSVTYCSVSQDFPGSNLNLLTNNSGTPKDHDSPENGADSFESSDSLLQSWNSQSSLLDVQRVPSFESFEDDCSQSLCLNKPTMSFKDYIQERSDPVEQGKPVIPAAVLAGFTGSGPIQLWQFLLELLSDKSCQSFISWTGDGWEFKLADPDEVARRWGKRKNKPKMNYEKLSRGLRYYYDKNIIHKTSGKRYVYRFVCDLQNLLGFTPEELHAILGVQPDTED
How it was run: as §1

SPDEF = target: T4, SPDEF (Homo sapiens, UniProt O95238 1-335)
T4 sequence: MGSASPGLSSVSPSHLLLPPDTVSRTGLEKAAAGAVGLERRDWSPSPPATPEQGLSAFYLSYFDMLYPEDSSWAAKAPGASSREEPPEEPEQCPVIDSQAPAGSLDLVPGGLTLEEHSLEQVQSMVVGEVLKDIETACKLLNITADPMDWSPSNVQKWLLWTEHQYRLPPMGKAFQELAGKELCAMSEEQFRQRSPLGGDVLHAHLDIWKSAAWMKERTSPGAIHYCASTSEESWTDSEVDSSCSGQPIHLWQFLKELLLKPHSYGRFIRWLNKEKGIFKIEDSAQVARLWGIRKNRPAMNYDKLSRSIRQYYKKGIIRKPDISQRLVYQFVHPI
How it was run: as §1

ETV7 = target: T5, ETV7 (Homo sapiens, UniProt Q9Y603 1-341)
T5 sequence: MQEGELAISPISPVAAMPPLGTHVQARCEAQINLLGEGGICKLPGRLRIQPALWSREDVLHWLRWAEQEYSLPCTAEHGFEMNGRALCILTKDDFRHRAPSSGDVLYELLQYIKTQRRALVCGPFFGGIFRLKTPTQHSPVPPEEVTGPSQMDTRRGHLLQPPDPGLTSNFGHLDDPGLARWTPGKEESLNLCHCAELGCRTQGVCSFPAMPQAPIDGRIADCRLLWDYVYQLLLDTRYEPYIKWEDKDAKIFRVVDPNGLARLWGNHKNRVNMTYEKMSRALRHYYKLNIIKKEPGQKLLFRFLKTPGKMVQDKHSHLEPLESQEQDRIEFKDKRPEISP
How it was run: as §1

ELF5 = target: T6, ELF5 (Homo sapiens, UniProt Q9UKW6-2 1-255)
T6 sequence: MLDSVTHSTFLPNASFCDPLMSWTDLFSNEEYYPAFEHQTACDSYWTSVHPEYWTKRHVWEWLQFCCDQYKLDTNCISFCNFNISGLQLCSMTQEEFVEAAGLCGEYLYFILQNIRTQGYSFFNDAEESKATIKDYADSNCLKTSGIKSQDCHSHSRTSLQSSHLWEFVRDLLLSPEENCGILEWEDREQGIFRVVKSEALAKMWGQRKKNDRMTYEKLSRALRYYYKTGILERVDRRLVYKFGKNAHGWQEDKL
How it was run: as §1

ETV3 = target: T7, ETV3 (Homo sapiens, UniProt P41162-2 1-143)
T7 sequence: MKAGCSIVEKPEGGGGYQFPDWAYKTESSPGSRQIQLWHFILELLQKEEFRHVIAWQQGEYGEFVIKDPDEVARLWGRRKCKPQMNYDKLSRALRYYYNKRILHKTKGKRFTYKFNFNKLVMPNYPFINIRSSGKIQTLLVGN
How it was run: as §1

ETV6 = ETV6 (Homo sapiens, UniProt P41212 1-452)
Sequence of ETV6 (P41212 whole entry): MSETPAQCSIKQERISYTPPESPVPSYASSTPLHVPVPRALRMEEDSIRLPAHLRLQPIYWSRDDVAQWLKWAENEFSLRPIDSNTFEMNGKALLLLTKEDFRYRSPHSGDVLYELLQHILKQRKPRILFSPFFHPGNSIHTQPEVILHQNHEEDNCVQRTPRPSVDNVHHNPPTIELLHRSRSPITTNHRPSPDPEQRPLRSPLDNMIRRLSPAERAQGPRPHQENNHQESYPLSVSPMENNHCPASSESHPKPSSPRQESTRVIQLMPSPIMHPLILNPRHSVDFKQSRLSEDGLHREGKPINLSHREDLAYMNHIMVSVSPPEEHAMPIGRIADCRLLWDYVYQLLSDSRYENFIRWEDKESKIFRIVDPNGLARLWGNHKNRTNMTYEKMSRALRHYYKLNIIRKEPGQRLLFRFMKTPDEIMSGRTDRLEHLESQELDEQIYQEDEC
How it was run: as §1

Sequence	binding signal (ERF)	binding signal (ETV3L)	binding signal (ETS2)	binding signal (SPDEF)	binding signal (ETV7)	binding signal (ELF5)	binding signal (ETV3)	binding signal (ETV6)
CCGAGC	1.17 fold enrichment (6-mer frequency, TF over GST control)	1.1 fold enrichment (6-mer frequency, TF over GST control)	1.17 fold enrichment (6-mer frequency, TF over GST control)	1.06 fold enrichment (6-mer frequency, TF over GST control)	1.15 fold enrichment (6-mer frequency, TF over GST control)	1.12 fold enrichment (6-mer frequency, TF over GST control)	1.04 fold enrichment (6-mer frequency, TF over GST control)	1.13 fold enrichment (6-mer frequency, TF over GST control)
CTTGAC	1.16 fold enrichment (6-mer frequency, TF over GST control)	1.17 fold enrichment (6-mer frequency, TF over GST control)	1.12 fold enrichment (6-mer frequency, TF over GST control)	1.13 fold enrichment (6-mer frequency, TF over GST control)	1.2 fold enrichment (6-mer frequency, TF over GST control)	1.21 fold enrichment (6-mer frequency, TF over GST control)	1.22 fold enrichment (6-mer frequency, TF over GST control)	1.23 fold enrichment (6-mer frequency, TF over GST control)
GTTCAT	1.11 fold enrichment (6-mer frequency, TF over GST control)	1.16 fold enrichment (6-mer frequency, TF over GST control)	1.16 fold enrichment (6-mer frequency, TF over GST control)	1.18 fold enrichment (6-mer frequency, TF over GST control)	1.05 fold enrichment (6-mer frequency, TF over GST control)	1.1 fold enrichment (6-mer frequency, TF over GST control)	1.1 fold enrichment (6-mer frequency, TF over GST control)	1.17 fold enrichment (6-mer frequency, TF over GST control)
TCATCA	1.23 fold enrichment (6-mer frequency, TF over GST control)	1.18 fold enrichment (6-mer frequency, TF over GST control)	1.15 fold enrichment (6-mer frequency, TF over GST control)	1.12 fold enrichment (6-mer frequency, TF over GST control)	1.15 fold enrichment (6-mer frequency, TF over GST control)	1.16 fold enrichment (6-mer frequency, TF over GST control)	1.22 fold enrichment (6-mer frequency, TF over GST control)	1.08 fold enrichment (6-mer frequency, TF over GST control)
CACCCC	1.36 fold enrichment (6-mer frequency, TF over GST control)	1.34 fold enrichment (6-mer frequency, TF over GST control)	1.22 fold enrichment (6-mer frequency, TF over GST control)	1.24 fold enrichment (6-mer frequency, TF over GST control)	1.11 fold enrichment (6-mer frequency, TF over GST control)	1.16 fold enrichment (6-mer frequency, TF over GST control)	1.27 fold enrichment (6-mer frequency, TF over GST control)	1.14 fold enrichment (6-mer frequency, TF over GST control)
GTCCTC	1.19 fold enrichment (6-mer frequency, TF over GST control)	1.22 fold enrichment (6-mer frequency, TF over GST control)	1.14 fold enrichment (6-mer frequency, TF over GST control)	1.19 fold enrichment (6-mer frequency, TF over GST control)	1.39 fold enrichment (6-mer frequency, TF over GST control)	1.32 fold enrichment (6-mer frequency, TF over GST control)	1.2 fold enrichment (6-mer frequency, TF over GST control)	1.06 fold enrichment (6-mer frequency, TF over GST control)
CCCACG	1.13 fold enrichment (6-mer frequency, TF over GST control)	1.05 fold enrichment (6-mer frequency, TF over GST control)	1.17 fold enrichment (6-mer frequency, TF over GST control)	1.05 fold enrichment (6-mer frequency, TF over GST control)	1.18 fold enrichment (6-mer frequency, TF over GST control)	1.15 fold enrichment (6-mer frequency, TF over GST control)	1.11 fold enrichment (6-mer frequency, TF over GST control)	1.09 fold enrichment (6-mer frequency, TF over GST control)
TGACTC	1.21 fold enrichment (6-mer frequency, TF over GST control)	1.21 fold enrichment (6-mer frequency, TF over GST control)	1.38 fold enrichment (6-mer frequency, TF over GST control)	1.27 fold enrichment (6-mer frequency, TF over GST control)	1.41 fold enrichment (6-mer frequency, TF over GST control)	1.28 fold enrichment (6-mer frequency, TF over GST control)	1.32 fold enrichment (6-mer frequency, TF over GST control)	1.28 fold enrichment (6-mer frequency, TF over GST control)
TAAAGA	1.23 fold enrichment (6-mer frequency, TF over GST control)	1.12 fold enrichment (6-mer frequency, TF over GST control)	1.08 fold enrichment (6-mer frequency, TF over GST control)	1.04 fold enrichment (6-mer frequency, TF over GST control)	1.08 fold enrichment (6-mer frequency, TF over GST control)	1.05 fold enrichment (6-mer frequency, TF over GST control)	1.08 fold enrichment (6-mer frequency, TF over GST control)	1.06 fold enrichment (6-mer frequency, TF over GST control)
